VCAM1 TNFa inh = inhibitors of TNFa-induced VCAM1 expression, primary screen, imaging, HUVEC, TNFa stimulus, immunofluorescence. HUVEC TNFa-induced VCAM-1 immunofluorescence, high-content imaging. inhibition, % at 2 µM. actives 0.48% (n = 95,000). AID 802, 2007;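 active means inhibition above the batch mean plus 3 SD, with images confirmed as a hit by eye, cut at about 37% in these data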;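 further: 0% = TNF-stimulated DMSO wells and 100% = unstimulated control wells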
HUVEC tox IL1B = cytotoxicity in IL-1B stimulated HUVEC, primary screen, cytotoxicity control for IL-1B NFkB translocation project, imaging, Hoechst nuclear count, IL-1B stimulus. HUVEC cell count loss. cell count reduction, % at 2 µM. actives 0.41% (n = 94,000). AID 845, 2007;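 active means cell count reduction more than 3 SD above the screen-wide mean, cut at about 70% in these data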;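 further: normalized per plate to untreated control cells as the no-loss baseline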
NFkB transloc inh = inhibitors of IL-1B driven NFkB p65 nuclear import, primary screen, imaging, HUVEC, IL-1B stimulus, high-content imaging | HUVEC IL-1B NFkB p65 nuclear translocation imaging | inhibition, % at 2 µM | actives 0.43% (n = 94,000) | AID 796, 2007;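 active means inhibition above about 30% together with a positive call from visual inspection of the well image, limit read from the data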;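 further: nuclear over cytoplasmic p65 intensity ratio measured by imaging; 0% = IL-1B stimulated DMSO wells and 100% = unstimulated DMSO wells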
HUVEC tox TNFa = cytotoxicity in TNFa-stimulated HUVEC, primary screen, cytotoxicity control for VCAM1 expression modulator project, imaging, Hoechst nuclei count; actives 0.17% (n = 93,000); AID 848, 2007; cell count reduction, % at 2 µM; HUVEC TNFalpha-stimulated, Hoechst cell count;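 active means cell count reduction exceeding the screen mean by over 5 SD, scaled to untreated wells per plate, cut at about 78% in these data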;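 further: cells counted after 24 h of TNF alpha exposure following the 1 h pretreatment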
NFkB transloc pot = enhancers of NFkB p65 translocation in HUVEC – imaging, IL-1B stimulus, high-content imaging, primary screen. HUVEC IL-1B NFkB p65 nuclear translocation imaging. activation, % at 2 µM. actives 0.3% (n = 94,000);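 active means activation above 40%, about the mean plus 3 SD, also judged a hit on visual image review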;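 further: percent activation is computed from the nuclear over cytoplasmic p65 intensity ratio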
* = called active by the depositor. Compounds with a hit are over-represented: about 1.5% of the library has one in this group of screens.

What do the screens show for `CCOC(=O)CCP(=O)(O)C(O)c1ccccc1` (configuration not stated)?
VCAM1 TNFa inh: 0; HUVEC tox IL1B: 1; NFkB transloc inh: 22; HUVEC tox TNFa: -10; NFkB transloc pot: -22

How did O=C(Nc1nnc(C2CCCC2)s1)C1CCC1 do in these assays?
VCAM1 TNFa inh: 6; HUVEC tox IL1B: 9; NFkB transloc inh: -40; HUVEC tox TNFa: -12; NFkB transloc pot: 40*

How did CCc1[nH]nc2c1C(c1cccnc1)C(C#N)=C(N)O2 (configuration not stated) do in these assays?
VCAM1 TNFa inh: 12; HUVEC tox IL1B: -115; NFkB transloc inh: -43; HUVEC tox TNFa: -3; NFkB transloc pot: 43*

What do the screens show for `CCOc1ccc2oc(-c3ccccc3)c(C(=O)N3CCN(CCO)CC3)c2c1`?
VCAM1 TNFa inh: -35; HUVEC tox IL1B: 44; NFkB transloc inh: 15; NFkB transloc pot: -15

How did CC(C)(C)OC(=O)N[C@@H](Cc1ccccc1)c1nnc(S(=O)(=O)Cc2ccccc2)o1 do in these assays?
VCAM1 TNFa inh: 8; HUVEC tox IL1B: -113; NFkB transloc inh: 38*; HUVEC tox TNFa: -14; NFkB transloc pot: -38

Results for CCCSc1nc2c(=O)[nH][nH]c(=O)c2n1Cc1ccccc1 ?
VCAM1 TNFa inh: 6; HUVEC tox IL1B: 2; NFkB transloc inh: -3; HUVEC tox TNFa: 0; NFkB transloc pot: 3

How did CCC(C)Sc1nc2c(c(=O)[nH]c(=O)n2C)n1C (configuration not stated) do in these assays?
VCAM1 TNFa inh: 0; HUVEC tox IL1B: 91*; NFkB transloc inh: -7; HUVEC tox TNFa: -9; NFkB transloc pot: 7

What do the screens show for `Cc1cc(N2CC(C(=O)O)CC2=O)ccc1Br` (configuration not stated)?
VCAM1 TNFa inh: 62; HUVEC tox IL1B: -13; NFkB transloc inh: 4; HUVEC tox TNFa: 92*; NFkB transloc pot: -4

How did CCOC(=O)C(CC)(CC)/C(C)=N/NC(=O)CC#N do in these assays?
VCAM1 TNFa inh: 18; HUVEC tox IL1B: 1; NFkB transloc inh: 8; HUVEC tox TNFa: 8; NFkB transloc pot: -8

What do the screens show for `O=C(N1CCOCC1)N1CCN(S(=O)(=O)N2CCCCC2)CC1`?
HUVEC tox IL1B: -36; NFkB transloc inh: 2; NFkB transloc pot: -1

What do the screens show for `CCOC(=O)C1=C(N)OC2=C(C(=O)CC(C)(C)C2)C1c1cccs1` (configuration not stated)?
VCAM1 TNFa inh: 2; HUVEC tox IL1B: -9; NFkB transloc inh: -19; HUVEC tox TNFa: -20; NFkB transloc pot: 19

How did O=C1CC(c2ccccc2)Cc2nc3ncnn3cc21 (configuration not stated) do in these assays?
VCAM1 TNFa inh: 60*; HUVEC tox IL1B: 13; NFkB transloc inh: 18; HUVEC tox TNFa: 41; NFkB transloc pot: -18

Results for CC(=O)N(c1cccc(Br)c1)C1C=CS(=O)(=O)C1 (configuration not stated) ?
VCAM1 TNFa inh: -2; HUVEC tox IL1B: -16; NFkB transloc inh: -4; HUVEC tox TNFa: -9; NFkB transloc pot: 4

Results for CNC(=O)CN(C)S(=O)(=O)c1ccc(F)cc1 ?
VCAM1 TNFa inh: 6; HUVEC tox IL1B: 13; NFkB transloc inh: -44; HUVEC tox TNFa: -30; NFkB transloc pot: 44*

Results for Cc1noc(C)c1S(=O)(=O)NCCN1CCN(c2ccccc2)CC1 ?
VCAM1 TNFa inh: -11; HUVEC tox IL1B: 10; NFkB transloc inh: 31*; HUVEC tox TNFa: 17; NFkB transloc pot: -31

What do the screens show for `Cc1n[nH]c(=O)nc1NCCc1ccccc1`?
VCAM1 TNFa inh: -9; HUVEC tox IL1B: -2; NFkB transloc inh: -4; HUVEC tox TNFa: -23; NFkB transloc pot: 5

How did O=C(Nc1ccc2snnc2c1)N1CCN(c2ccccc2)CC1 do in these assays?
VCAM1 TNFa inh: 10; HUVEC tox IL1B: -3; NFkB transloc inh: -24; HUVEC tox TNFa: -20; NFkB transloc pot: 24

How did COC(=O)c1nnn(CC(=O)Nc2cccc(Cl)c2C)c1C(=O)OC do in these assays?
VCAM1 TNFa inh: 4; HUVEC tox IL1B: -5; NFkB transloc inh: -11; HUVEC tox TNFa: -24; NFkB transloc pot: 11

What do the screens show for `O=C(Nc1ccccn1)NC12CC3CC(CC(C3)C1)C2`?
VCAM1 TNFa inh: -8; HUVEC tox IL1B: -23; NFkB transloc inh: -20; HUVEC tox TNFa: -13; NFkB transloc pot: 20
